Screens (PubChem)
Hits are enriched below; roughly 11% of the tested compounds scored in any of these assays.
IL-1B inflam inh: blocks inflammasome-driven IL-1 beta release; 360,000 compounds, 4.7% hits; activity change, % at 57.5 µM; THP-1 LPS/ATP IL-1B secretion, AlphaLISA, 16 h; stronger effect = lower value; in the data active = activity change below about -50%; inconclusive = mostly about -30% to -49%; note: % is set by controls: 0 for no effect and ±100 for the full control effect
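Secreted IL-1B measured by AlphaLISA bead assay after 16 h compound exposure of THP-1 cells; compounds (final up to 57.5 uM) added 1 h before LPS (250 ng/mL) and ATP (1.25 mM) stimulation; lower signal means less secretion.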
SW480 rereplic: induces DNA re-replication in SW480 colon adenocarcinoma cells. SW480 DNA re-replication, Hoechst DNA content imaging, 48 h. Potency, µM (top dose mostly 46.1 µM), for inactives: top-dose re-replication activation, most hits filed as activators. 340,000 compounds, 1.8% hits; note: potency is the fitted concentration of half-maximal effect; % of control where 0% means no effect; nearly all actives have a fitted effect of over 55% in size
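Hoechst fluorescence of nuclei (405 nm excitation, 500-530 nm emission) measured by plate-scanning imager after 48 hr compound exposure at 37 C; re-replication scored as increased number of nuclei with elevated intensity.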
MCF10A rerep: inducers of DNA re-replication in MCF 10A breast cells; Potency, µM (series often up to 46.1 µM), inactives show at the top dose activity, positive = re-replication, most hits filed as activators; 350,000 compounds, 2.9% hits; AID 624296; MCF 10A DNA re-replication, Hoechst nuclear intensity, 48 h; note: potency is the fitted concentration of half-maximal effect; % of control where 0% means no effect; nearly all actives have a fitted effect of over 50% in size
RORg inh: blocks mouse ROR gamma transcriptional activity; P51450; Potency, µM (titrated, usually from 53.6 µM), inactives show at the top dose activity change, negative = inhibition, actives largely listed as inhibitors; Drosophila S2 Gal4-RORgamma UAS-luciferase reporter, 20 h; 310,000 compounds, 5.4% hits; note: potency is the fitted concentration of half-maximal effect; % is set by controls: 0 for no effect and ±100 for the full control effect; nearly all actives have a fitted effect of over 60% in size
Target sequence (P51450 whole entry, looked up, the tested form may be a part): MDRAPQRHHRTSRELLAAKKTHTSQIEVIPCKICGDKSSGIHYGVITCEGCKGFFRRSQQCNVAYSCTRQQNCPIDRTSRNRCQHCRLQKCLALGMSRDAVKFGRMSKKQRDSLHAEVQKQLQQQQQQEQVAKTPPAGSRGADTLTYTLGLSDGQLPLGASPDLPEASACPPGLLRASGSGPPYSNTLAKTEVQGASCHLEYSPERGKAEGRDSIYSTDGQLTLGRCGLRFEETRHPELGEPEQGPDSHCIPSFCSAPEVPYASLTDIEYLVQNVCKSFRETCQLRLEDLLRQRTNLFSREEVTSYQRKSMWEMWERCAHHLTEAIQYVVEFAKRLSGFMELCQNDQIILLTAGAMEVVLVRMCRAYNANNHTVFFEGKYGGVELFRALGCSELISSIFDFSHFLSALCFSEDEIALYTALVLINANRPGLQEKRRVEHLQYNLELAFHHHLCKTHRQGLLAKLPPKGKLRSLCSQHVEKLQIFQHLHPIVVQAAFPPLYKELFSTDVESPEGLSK
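Stable Schneider cell line, Gal4 DNA-binding domain fused to ROR gamma, UAS-luciferase. Cmpd 1 hr RT → CuSO4 700 uM final → 20 hr RT → luciferase reagent 10 min → luminescence.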
Gal4-VP16 FLuc: counter-screen for ROR gamma inhibitors: Gal4-VP16 reporter | Potency, µM (highest dose often 53.6 µM), inactives show at the highest dose activity, negative = inhibition, hits mostly inhibitors | 310,000 compounds, 3.5% hits | Drosophila S2 Gal4-VP16 UAS-luciferase, luminescence, 20 h;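 note: Gal4-VP16 expression switched on by copper sulfate through the metallothionein promoter; potency is the fitted concentration of half-maximal effect; % is set by controls: 0 for no effect and ±100 for the full control effect; nearly all actives have a fitted effect of over 50% in size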
Numbers without * were called inactive; [ ] = remark or other dose. Unless noted, calls come from the whole dose curve; as a rule, active = well fitted curve in the direction sought with a large enough effect; inconclusive = small, poorly fitted or top-dose-only effect, or another doubt; inactive = no such curve, though single readings can be large; an effect the other way counts as inactive or inconclusive.

Screening O=C(Nc1cc(F)cc(F)c1)c1ccc(NCCc2ccccc2)c([N+](=O)[O-])c1 returned IL-1B inflam inh 1, SW480 rereplic -10%, MCF10A rerep 17%, RORg inh -20% and Gal4-VP16 FLuc -30%.
Screening CC(C)(C)CN1CCN(Cc2c[nH]c3ccccc23)CC1CCO (stereo not given) returned IL-1B inflam inh -23, SW480 rereplic 0%, MCF10A rerep 6.5µM*, RORg inh 11% and Gal4-VP16 FLuc -5%.
CN(C)c1ccc(-c2nc3ccccc3c(=O)[nH]2)cc1 was read as IL-1B inflam inh -10, SW480 rereplic 9%, MCF10A rerep 22%, RORg inh 5.6µM* and Gal4-VP16 FLuc inconclusive.
`CCOC(=O)c1[nH]c(C)c(C(=O)Nc2ccc(F)cc2)c1C` gave IL-1B inflam inh -5, SW480 rereplic 4%, MCF10A rerep 1%, RORg inh 19% and Gal4-VP16 FLuc 15%.
`O=C(c1ccco1)N1CCN(c2ccc([N+](=O)[O-])cc2Cl)CC1` gave IL-1B inflam inh -5, SW480 rereplic -3%, MCF10A rerep 2%, RORg inh -13% and Gal4-VP16 FLuc 4%.
For Cc1cc(C)cc(Oc2cc(NC(=O)c3cn(C)nc3C)cc([N+](=O)[O-])c2)c1 the results were IL-1B inflam inh 5, SW480 rereplic 4%, MCF10A rerep 23%, RORg inh inconclusive and Gal4-VP16 FLuc 7.9µM*.
COc1ccc2c(c1)C=C(CN1CCC(CO)(CCc3ccccc3)CC1)CO2 was read as IL-1B inflam inh -60*, SW480 rereplic inconclusive, MCF10A rerep inconclusive, RORg inh 13% and Gal4-VP16 FLuc -2%.
Cc1cc(NC(=O)c2cc(-c3ccco3)on2)n(-c2ccccc2)n1 was read as IL-1B inflam inh 10, SW480 rereplic -10%, MCF10A rerep inconclusive, RORg inh 7.9µM* and Gal4-VP16 FLuc -4%.
`O=C(CNC(=O)c1ccc(Cl)cc1)NCc1ccccn1` gave IL-1B inflam inh 4, SW480 rereplic -18% and MCF10A rerep 3%.
For COC1=C(Nc2ccc(OC)cc2)C(=O)C(OC)=C(Nc2ccc(OC)cc2)C1=O the results were IL-1B inflam inh -14, SW480 rereplic 0% and MCF10A rerep -2%.
Screening CC1=C/C(=N\NC(=O)c2cccs2)CC(C)(C)C1 returned IL-1B inflam inh 27, SW480 rereplic 10%, MCF10A rerep -5%, RORg inh 6.3µM* and Gal4-VP16 FLuc 11µM*.
Screening COc1cccc(C(=O)Nc2ccccc2)c1 returned IL-1B inflam inh -21, SW480 rereplic -1%, MCF10A rerep -2%, RORg inh 15% and Gal4-VP16 FLuc 4%.
`COc1cc(N2Cc3ccccc3C2)ccc1C=O` gave IL-1B inflam inh 13, SW480 rereplic -4%, MCF10A rerep -3%, RORg inh 0.35µM* and Gal4-VP16 FLuc 0.4µM*.
`CCN(CC(O)CON=C1c2ccccc2-c2ccccc21)S(=O)(=O)c1ccc(Cl)cc1` (stereo not given) gave IL-1B inflam inh -62*, SW480 rereplic 24%, MCF10A rerep inconclusive, RORg inh inconclusive and Gal4-VP16 FLuc inconclusive.
Screening Cc1ccc(C)c(-n2c(=O)c(C#N)cc3c(=O)n4ccccc4nc32)c1 returned IL-1B inflam inh -9, SW480 rereplic 4%, MCF10A rerep inconclusive, RORg inh -13% and Gal4-VP16 FLuc -2%.
`CN(Cc1ccccc1)C(=O)c1ccc(S(=O)(=O)N(C)c2ccccc2)cc1` gave IL-1B inflam inh -8, SW480 rereplic -2% and MCF10A rerep 13%.
`Cc1cccc(C)c1-n1nnnc1C(c1ccnc2ccccc12)N1CCN(C/C=C/c2ccccc2)CC1` (stereo not given) gave IL-1B inflam inh -17.
For OCC1OC([S-])[C@H](O)C(O)C1O.[Au+] (stereo not given in full) the results were SW480 rereplic -2%, MCF10A rerep 30µM*, RORg inh -9% and Gal4-VP16 FLuc 6.3µM*.
For COC(=O)Cn1c(C(=O)N2CCCC2)cc2c1C[C@H]1CN(C(=O)c3ccccc3)[C@@](Cc3ccccc3)(C(=O)OC)[C@@H]21 the results were RORg inh 3% and Gal4-VP16 FLuc 3%.
O=S1(=O)[C@H]2C[C@H](CO)O[C@@]2(CO)CN1Cc1ccc(-c2cccc(Cl)c2)cc1 was read as IL-1B inflam inh -6, SW480 rereplic -4% and MCF10A rerep inconclusive.
Screening Cc1cc(Br)cn2c(Cc3ccsc3)c(-c3ccc(F)cc3)nc12 returned IL-1B inflam inh 74.
Screening O=C(NC(=S)NCc1ccccc1)C1CCCCC1 returned IL-1B inflam inh 31, SW480 rereplic -1%, MCF10A rerep inconclusive, RORg inh 1.6µM* and Gal4-VP16 FLuc 7.1µM*.
CCCCNc1ncnc2c1cnn2-c1ccccc1 was read as IL-1B inflam inh -13, SW480 rereplic 6.5µM*, MCF10A rerep inconclusive, RORg inh 17% and Gal4-VP16 FLuc -14%.
For CC(C)c1ccc(NC(=O)C2CCN(c3ncnc4c3nc3n4CCCCC3)CC2)cc1 the results were IL-1B inflam inh 60, SW480 rereplic inconclusive, MCF10A rerep 16µM*, RORg inh -39% and Gal4-VP16 FLuc -27%.
Screening Nc1nc2ccccc2n1S(=O)(=O)c1ccccc1 returned IL-1B inflam inh 14.
CCCCC(=O)NNC(=S)NCc1ccccc1 was read as IL-1B inflam inh 31, SW480 rereplic -7%, MCF10A rerep -2%, RORg inh 14µM* and Gal4-VP16 FLuc -4%.
For CN(C)CCN(Cc1ccco1)C(=O)c1cc2c(Cl)nc3ccccc3c2s1 the results were IL-1B inflam inh -84*, SW480 rereplic inconclusive, MCF10A rerep inconclusive, RORg inh -17% and Gal4-VP16 FLuc -10%.
For O=C(NCc1ccccc1)c1cc2ccc(O)cc2oc1=O the results were IL-1B inflam inh 12, SW480 rereplic 7.3µM*, MCF10A rerep 16µM*, RORg inh 2.2µM* and Gal4-VP16 FLuc 7.1µM*.
Cc1c(C(=O)Nc2nonc2-c2ccc(F)cc2)oc2ccc(F)cc12 was read as IL-1B inflam inh 60, SW480 rereplic 5%, MCF10A rerep -1%, RORg inh 8.9µM* and Gal4-VP16 FLuc inconclusive.
COCCCn1cnc2oc3nc4ccccc4nc3c2c1=O was read as IL-1B inflam inh -4, SW480 rereplic -10%, MCF10A rerep 1%, RORg inh inconclusive and Gal4-VP16 FLuc 1.3µM*.
